Measurements as given in PubChem BioAssay (EPA / NIEHS).
“And” between values parts separate entries of the source, which are not always exact repeats. Equal entries are not always repeated. Inconclusive results are not listed. More than one record can exist for a structure, and the calls need not agree. The source made the active and inactive calls. How the source made its calls: active means hit-call score of the fitted dose curve at least 0.9, where 1 is the maximum; inconclusive means response in the unintended direction; inactive means score below 0.9.

Key:
[1] = target: Cellular tumor antigen p53 (Homo sapiens) (UniProt P04637); assay: TOX21_p53_BLA_p3_ratio: Tox21 HCT-116 p53 Agonism Beta-lactamase Assay, Ratio, Phase 3 (AID 2283596)
Method in brief: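 HCT116 p53-bla cells (4000/well) given compound in DMSO (217-fold dilution) after 5 h, incubated 16 h at 37C. CCF4-AM substrate 2 h at room temperature; 460/530 nm emission ratio, gain fitted against DMSO.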

[2] = TOX21_p53_BLA_p4_viability: Viability Assessment in the Tox21 HCT-116 p53 Agonism Beta-lactamase Assay, Phase 4 (AID 2283597);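 further: hits lower the luminescence signal meaning cytotoxicity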
Method in brief: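 Following a 16 h exposure at 37C, the treated HCT116 wells were first read for the FRET ratio. They were then lysed with CellTiter-Glo, and ATP luminescence was recorded after 30 min at room temperature.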

[3] = target: Cellular tumor antigen p53 (Homo sapiens) (UniProt P04637); assay: TOX21_p53_BLA_p5_ratio: Tox21 HCT-116 p53 Agonism Beta-lactamase Assay, Ratio, Phase 5 (AID 2283599)
Method in brief: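 HCT-116 cells carrying a p53-inducible beta-lactamase reporter were seeded at 4000 cells/well and dosed after 5 h with compound in DMSO (217-fold dilution). After 16 h at 37C, CCF4-AM substrate was added for 2 h, and the 460/530 nm emission ratio was scored as gain-of-signal versus DMSO.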

[4] = TOX21_p53_BLA_p5_viability: Viability Assessment in the Tox21 HCT-116 p53 Agonism Beta-lactamase Assay, Phase 5 (AID 2283600)
Method in brief: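 After the 460/530 nm beta-lactamase measurement, the wells received an ATP-detection luciferase reagent; signal was read 30 min later at RT. Compound treatment lasted 16 h on cells pre-incubated 5 h post-seeding.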

[5] = target: Cellular tumor antigen p53 (Homo sapiens) (UniProt P04637); assay: TOX21_p53_BLA_p4_ratio: Tox21 HCT-116 p53 Agonism Beta-lactamase Assay, Ratio, Phase 4 (AID 2283601)
Method in brief: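 HCT116 cells carrying an inducible beta-lactamase reporter were plated at 4000 cells/well, rested 5 h, then exposed to compounds in DMSO (217-fold dilution) for 16 h at 37C. CCF4-AM substrate was loaded 2 h at room temperature; 460/530 nm emission ratio scored gain-of-signal versus DMSO.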

[6] = Tanguay_ZF_120hpf_MORT_legacy: (Legacy) Oregon State University Tanguay Lab 120 Hour Post-fertilization zebrafish Assay for Mortality (AID 2283633);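 on AC50: fitted as increase in binary mortality versus DMSO negative control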
Method in brief: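 Static waterborne exposure from 6 to 120 hpf at 28C of single dechorionated wild-type (5D) embryos per well, 0.64% DMSO final. Death recorded present/absent by brightfield at 24 and 120 hpf.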

[7] = Tanguay_ZF_120hpf_YSE_legacy: (Legacy) Oregon State University Tanguay Lab 120 Hour Post-fertilization zebrafish Assay for Yolk Sac Edema (AID 2283634)
Method in brief: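 Presence or absence of yolk sac edema was recorded at 120 hpf in surviving larvae. These were wild-type Tropical 5D embryos, chorion removed at 4 hpf, held in static exposure at 28C from 6 hpf with 0.64% DMSO vehicle.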

[8] = Tanguay_ZF_120hpf_AXIS_legacy: (Legacy) Oregon State University Tanguay Lab 120 Hour Post-fertilization zebrafish Assay for Body Axis Malformation (AID 2283635)
Method in brief: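 Binary scoring of axis defects at 120 hpf under brightfield, fitted positive versus DMSO. Tropical 5D embryos, chorion removed by pronase at 4 hpf, were singly exposed in sealed, dark plates at 28C from 6 hpf; DMSO 0.64% final.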

[9] = Tanguay_ZF_120hpf_EYE_legacy: (Legacy) Oregon State University Tanguay Lab 120 Hour Post-fertilization zebrafish Assay for Eye Malformation (AID 2283636);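 further: binary presence or absence of eye malformation scored by brightfield in 120 hpf larvae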
Method in brief: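 Dechorionated wild-type Tropical 5D zebrafish embryos were exposed statically from 6 hpf, one per well, to 120 hpf at 28C in sealed, foil-covered plates with 0.64% DMSO. Eye malformation was scored present/absent by brightfield microscopy against DMSO controls.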

[10] = Tanguay_ZF_120hpf_JAW_legacy: (Legacy) Oregon State University Tanguay Lab 120 Hour Post-fertilization zebrafish Assay for Jaw Malformation (AID 2283638)
Method in brief: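 Binary jaw-malformation call at 120 hpf by brightfield microscopy. Embryos (Tropical 5D strain, chorion removed at 4 hpf) were dosed statically at 6 hpf, one per well, at 28C with 0.64% DMSO. Embryos that died were not scored.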

[11] = Tanguay_ZF_120hpf_OTIC_legacy: (Legacy) Oregon State University Tanguay Lab 120 Hour Post-fertilization zebrafish Assay for Otic Vesicle Malformation (AID 2283639)
Method in brief: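 Tropical 5D wild-type zebrafish embryos statically exposed in 0.64% DMSO at 28C until 120 hpf; 5uM trimethyltin chloride as positive control. Otic vesicle malformation scored present/absent by brightfield; dead embryos not scored; gain fitted versus DMSO.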

[12] = Tanguay_ZF_120hpf_PE_legacy: (Legacy) Oregon State University Tanguay Lab 120 Hour Post-fertilization zebrafish Assay for Pericardial Edema (AID 2283640)
Method in brief: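 Scoring was binary, by brightfield microscopy at 120 hpf, and skipped where mortality occurred. Wild-type embryos were kept under sealed, foil-covered static exposure at 28C in 0.64% (vol/vol) DMSO.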

[13] = Tanguay_ZF_120hpf_SOMI_legacy: (Legacy) Oregon State University Tanguay Lab 120 Hour Post-fertilization zebrafish Assay for Somite Malformation (AID 2283647)
Method in brief: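 Binary somite-defect scoring at 120 hpf, omitted for embryos that died, in wild-type (Tropical 5D) zebrafish with chorion removed by pronase at 4 hpf; static exposure began 6 hpf, single embryos per well, 28C, 0.64% DMSO; fitted positive versus DMSO.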

[14] = Tanguay_ZF_120hpf_CFIN_legacy: (Legacy) Oregon State University Tanguay Lab 120 Hour Post-fertilization zebrafish Assay for Caudal Fin Malformation (AID 2283649)
Method in brief: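 Binary brightfield scoring of caudal fin defects at 120 hpf after static, light-shielded exposure at 28C from 6 hpf. Tropical 5D embryos, chorion removed with pronase at 4 hpf, final DMSO 0.64%.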

[15] = Tanguay_ZF_120hpf_PIG_legacy: (Legacy) Oregon State University Tanguay Lab 120 Hour Post-fertilization zebrafish Assay for Pigmentation Malformation (AID 2283650)
Method in brief: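 Tropical 5D wild-type zebrafish embryos, dechorionated with pronase at 4 hpf, were exposed singly from 6 hpf to 120 hpf statically at 28C in sealed, dark plates with 0.64% DMSO; pigmentation scored present/absent by brightfield microscopy, fitted against DMSO.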

[16] = Tanguay_ZF_120hpf_CIRC_legacy: (Legacy) Oregon State University Tanguay Lab 120 Hour Post-fertilization zebrafish Assay for Circulatory Malformation (AID 2283651)
Method in brief: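 Dechorionated wild-type 5D zebrafish embryos, one per well, statically exposed from 6 to 120 hpf at 28C with 0.64% DMSO; circulatory malformation scored present/absent by brightfield microscopy at 120 hpf, dead embryos excluded.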

[17] = Tanguay_ZF_120hpf_PFIN_legacy: (Legacy) Oregon State University Tanguay Lab 120 Hour Post-fertilization zebrafish Assay for Pectoral Fin Malformation (AID 2283648);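 further: each larva judged yes or no for fin defect by brightfield with dead larvae skipped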
Method in brief: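 Tropical 5D wild-type embryos, dechorionated with pronase at 4 hpf, were placed singly in wells at 6 hpf and statically exposed until 120 hpf at 28C, sealed and dark, with 0.64% (vol/vol) final DMSO; pectoral fin malformation scored present/absent.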

Measured: AC50

Sequence of Cellular tumor antigen p53 (Homo sapiens) (P04637 whole entry, looked up): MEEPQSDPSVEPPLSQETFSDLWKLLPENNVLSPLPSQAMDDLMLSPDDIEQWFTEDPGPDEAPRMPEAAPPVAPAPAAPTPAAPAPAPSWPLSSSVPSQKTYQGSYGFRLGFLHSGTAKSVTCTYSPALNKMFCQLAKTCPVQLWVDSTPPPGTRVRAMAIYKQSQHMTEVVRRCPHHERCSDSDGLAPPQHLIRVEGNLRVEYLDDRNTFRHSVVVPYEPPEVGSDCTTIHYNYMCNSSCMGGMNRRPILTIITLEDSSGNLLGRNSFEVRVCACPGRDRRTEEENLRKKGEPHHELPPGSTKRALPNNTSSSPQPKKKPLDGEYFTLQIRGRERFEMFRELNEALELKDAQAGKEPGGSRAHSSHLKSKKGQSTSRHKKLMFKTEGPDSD

O=C(CCl)CCl
inactive: [1] | [2] | [3] | [4] | [5]

CC(C)c1cccc(C(C)C)c1O
inactive: [1] | [2] | [3] | [4]

CN(C)P(=O)(N(C)C)N(C)C
inactive: [1] | [2] | [3] | [4] | [5]

C(=NC1CCCCC1)=NC1CCCCC1
active: [1] 16.2 µM
inactive: [1] | [3] | [4] | [5]

CC(C)OC(=S)S
inactive: [1] | [2] | [3] | [4]

Nc1ccc(-c2ccc(N)c(Cl)c2)cc1Cl
inactive: [1] | [2] | [3] | [4] | [5]
active: [1] 15.7 µM and 18.6 µM | [3] 16.3 µM and 43.3 µM | [5] 33.6 µM

N#Cc1ccccn1
inactive: [1] | [2] | [3] | [4] | [5]

CCC[CH2][Sn]([CH2]CCC)([CH2]CCC)[O]C(=O)c1ccccc1
active: [1] 24.4 µM | [2] 0.953 µM | [3] 24.7 µM | [4] 1.77 µM | [5] 27.2 µM

NC(=O)CF
inactive: [1] | [2]

C[C@@H]1C[C@@H]([C@H](O)CC2CC(=O)NC(=O)C2)C(=O)[C@@H](C)C1
active: [2] 1.92 µM | [6] 43.2 µM
inactive: [1] | [2] | [3] | [4] | [5] | [7] | [8] | [9] | [10] | [11] | [12] | [13] | [14] | [15] | [16]

c1cc[c]([Hg][c]2ccccc2)cc1
active: [2] 79.3 µM
inactive: [1] | [3]

CCCCCCCCSC(=O)Oc1cc(Cl)nnc1-c1ccccc1
inactive: [1] | [2] | [3] | [4]

CC(C)(c1ccc(OCC2CO2)cc1)c1ccc(OCC2CO2)cc1 (stereo unspecified)
inactive: [3] | [4] | [5]
active: [1] 84.2 µM and 80.6 µM | [2] 70.9 µM and 72.2 µM | [3] 87.1 µM | [5] 79.4 µM

CC(C)(C)CC(C)(C)c1ccc(O)cc1
active: [1] 41.9 µM | [2] 69 µM and 22.2 µM | [3] 61.9 µM and 38.6 µM | [4] 65.3 µM and 39.6 µM | [5] 79.4 µM
inactive: [1] | [5] | [6] | [7] | [8] | [9] | [11] | [12] | [13] | [17] | [14]

Clc1ccc(COC(Cn2ccnc2)c2ccc(Cl)cc2Cl)cc1 (stereo unspecified)
active: [1] 66.3 µM and 45.5 µM and 34.6 µM | [2] 70.5 µM and 61.1 µM and 37.6 µM | [3] 79.1 µM and 60.7 µM and 38.7 µM | [4] 85.2 µM and 75.6 µM and 36.2 µM | [5] 77.8 µM and 62 µM and 33.9 µM

C[C@H]1O[C@@H](O[C@H]2[C@@H](O)C[C@H](O[C@H]3[C@@H](O)C[C@H](O[C@H]4CC[C@@]5(C)[C@H](CC[C@@H]6[C@@H]5CC[C@]5(C)[C@@H](C7=CC(=O)OC7)CC[C@]65O)C4)O[C@@H]3C)O[C@@H]2C)C[C@H](O)[C@@H]1O
inactive: [1] | [3] | [4] | [5]
active: [2] 40.5 nM and 66.7 nM | [4] 0.028 µM
